Rows were chosen to be rich in hits. Some 2.8% of all compounds tested hit in one or more screens of this group.
IDE act – human IDE activators in live cells, primary screen, fluorescence polarization, HEK cells, FAbeta-B substrate; activation, % at 5.96 µM; 340,000 compounds, 0.073% hits; Insulin-degrading enzyme (Homo sapiens), P14735; FAbeta-B cleavage; 0% vehicle, 100% cell-free pure enzyme wells;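 active = activation above the mean of all tested compounds plus 3 SD, set per screening campaign, cut at about 17% in these data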
Exocytosis inh – LAMP-1 surface exposure blockers, TALL-104 cells – cell-based, flow cytometry, MLPCN library, primary screen; TALL-104 LAMP-1 surface exposure; cells stimulated with thapsigargin and PMA; AID 651702, 2012; 360,000 compounds, 0.66% hits; inhibition, % at 10 µM;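 active = inhibition above about 55%, limit read from the data; inconclusive = no clear call, values can overlap the other calls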
PP5 primary – PP5 phosphatase inhibitors, primary screen, biochemical, fluorescence. Serine/threonine-protein phosphatase 5 (Homo sapiens), P53041. purified PP5c, OMFP substrate fluorescence. inhibition, % at 6.7 µM. 320,000 compounds, 0.18% hits. AID 1987, 2009;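 active = inhibition above the campaign's mean inhibition across all tested compounds plus 3 SD, cut at about 9.5% in these data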;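 note: 0% = DMSO only and 100% = 100 µM cantharidin control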
PP1 inh – PP1-alpha phosphatase inhibitors, primary screen, counter-screen for PP5 inhibitor project, biochemical, fluorescence, OMFP substrate, single point; 320,000 compounds, 0.9% hits; inhibition, % at 6.7 µM; Serine/threonine-protein phosphatase PP1-alpha catalytic subunit (Homo sapiens), P62136; purified PP1alpha;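 active = inhibition above the mean inhibition of all tested compounds plus 3 SD, computed separately for each screening campaign, cut at about 15% in these data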
Target sequence (P62136 whole entry, looked up): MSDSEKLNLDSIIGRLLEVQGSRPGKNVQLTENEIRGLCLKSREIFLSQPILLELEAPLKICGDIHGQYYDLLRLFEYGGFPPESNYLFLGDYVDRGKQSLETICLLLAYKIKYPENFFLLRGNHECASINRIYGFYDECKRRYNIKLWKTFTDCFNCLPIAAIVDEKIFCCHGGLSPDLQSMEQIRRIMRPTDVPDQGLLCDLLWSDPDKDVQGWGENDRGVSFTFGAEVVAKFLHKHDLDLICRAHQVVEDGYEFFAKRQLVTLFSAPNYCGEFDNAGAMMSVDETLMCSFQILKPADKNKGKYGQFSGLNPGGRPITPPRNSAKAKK
SKKanGAS inh – S. pyogenes SKKanGAS growth inhibitors in kanamycin, primary screen, streptokinase expression inhibitor project, SKKanGAS strain, BacTiter-Glo luminescence. 6 h. inhibition, % at 7.5 µM. 300,000 compounds, 1.3% hits;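 active = mean replicate score, as percent of positive control median, at least 50; inconclusive = mean below 50 but one replicate at or above 50; inactive = mean and every replicate below 50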;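 note: strain carries kanamycin resistance gene driven by streptokinase promoter and grows in 40 µg/ml kanamycin; loss of luminescence reflects streptokinase promoter inhibition or plain growth inhibition; 0% = median of DMSO wells and 100% = positive control at its reference dose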
IDE inh – human IDE inhibitors in live cells, primary screen, fluorescence polarization, HEK cells, FAbetaB substrate. FAbetaB cleavage. inhibition, % at 5.59 µM. 320,000 compounds, 0.41% hits;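 active = percent inhibition above the average of all tested compounds plus 3 SD, set per screening campaign, cut at about 16% in these data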;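 note: IDE supplied by intact live HEK cells; FP after avidin binding of uncleaved biotin substrate so inhibition keeps polarization high; 0% = DMSO wells and 100% = 60 µM reference IDE inhibitor Ii1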
The depositor's hits bear a star; ? = inconclusive; · = no result shown.

SMILES	IDE act	Exocytosis inh	PP5 primary	PP1 inh	SKKanGAS inh	IDE inh
COC(=O)/C=C1\C(=O)N(c2nc3ccc(OC)cc3s2)C(=S)N1c1ccc(F)cc1	·	·	-1	-1	-9	0
COc1ccc2c(c1)C(=NNc1ccc(C(=O)O)cc1)c1cc(OC)ccc1-2	3	7	3	16*	?	1
Cn1cccc1C(=O)NC1CCCCC1	2	2	-1	0	-1	-8
CC(=O)NC[C@H]1CN(c2ccc(N3CCOCC3)c(F)c2)C(=O)O1	·	·	-2	-3	107*	1
CCN(CC)c1ccc(CNc2nc3ccccc3n2CCN2CCOCC2)cc1	-1	5	0	-1	-7	1
O=C1c2ccccc2C(Nc2ccc(-c3nc4ccccc4[nH]3)cc2)N1Cc1ccco1 (centres undefined)	-13	-6	1	2	15	5
Cc1ccc(NC(=S)NNC(=S)Nc2cccc(C(F)(F)F)c2)cc1	-7	18	3	3	88*	3
Cc1cc(NC(=O)Cc2ccsc2)ccc1Br	2	-8	-1	1	10	-5
CC[C@@H](C(=O)[C@@H](C)[C@@H](O)[C@H](C)[C@@H]1O[C@@H]([C@@H](CC)C(=O)O)CC[C@@H]1C)[C@H]1O[C@]2(C=C[C@@H](O)[C@]3(CC[C@@](C)([C@H]4CC[C@](O)(CC)[C@H](C)O4)O3)O2)[C@H](C)C[C@@H]1C	3	-4	·	·	·	·
COc1cc2ccccc2cc1C(=O)NC(=S)Nc1ccc(C(=O)O)cc1	4	6	1	-3	54*	-3
COc1ccc(-c2cc(C)no2)cc1S(=O)(=O)N(C)Cc1ccco1	-6	0	-1	-1	-3	-3
O=C(/C=C1\NC2(CCCC2)Cc2ccccc21)N1CCOCC1	3	77*	4	2	1	3
COc1ccccc1N=c1oc2cc(O)ccc2cc1C(=O)NCC1CCCO1 (centres undefined)	-1	0	2	-3	4	2
Cc1cc(NS(=O)(=O)c2c(C(=O)N3CCOCC3)c(C)n(C)c2C)ccc1Br	5	-8	0	-2	29	2
C=C(CC1([C@@H](NP(=O)(c2ccccc2)c2ccccc2)[C@H]2C[C@@H]2CCCC)CC1)c1ccccc1	2	0	2	6	77*	0
O=S(=O)(Nc1nc2ccccc2nc1Cl)c1ccc2ccccc2c1	0	-2	-1	6	51*	0
CCOC(=O)c1cnc(-n2nc(C)cc2C)nc1Nc1ccc(OC)cc1	7	-2	0	9	66*	-2
COc1c(N2CCNC(C)C2)c(F)cc2c(=O)c(C(=O)O)cn(C3CC3)c12 (centres undefined)	·	·	-2	4	105*	-1
CC1=NOC(=O)/C1=C\c1ccc(-c2ccccc2Br)o1	-16	92*	·	·	21	·
Cc1ccc(C2(C)NC(=O)N(CC(=O)Nc3cc(S(=O)(=O)N4CCOCC4)ccc3OC(C)C)C2=O)cc1 (centres undefined)	5	25	·	·	·	·
C#CCOCCOCCOCCNc1nc(N2CCN(C(=O)CCCCCCCCCCNC(=O)Cn3cc(C[C@@H](C)O)nn3)CC2)nc(N2CCN(C(=O)CCCCCCCCCCNC(=O)Cn3cc(C[C@@H](C)O)nn3)CC2)n1	-2	-1	0	8	·	-3
COc1ccccc1C(CNC(=O)c1cccc(S(=O)(=O)N2c3ccccc3CC2C)c1)N(C)C (centres undefined)	2	-8	·	·	·	·
N#C/C(=C\c1ccc(-c2ccccc2[N+](=O)[O-])o1)C(=O)Nc1nc(-c2cccs2)cs1	1	5	2	16*	27	2
CCC(C)c1ccccc1NC(=O)COC(=O)c1ccc2c(c1)S(=O)(=O)c1ccccc1C2=O (centres undefined)	5	0	-1	0	15	-4
Cc1ccc(/C=C/C(=O)c2ccc([N+](=O)[O-])o2)cc1	·	·	1	7	67*	0
SMILES	IDE act	Exocytosis inh	PP5 primary	PP1 inh	SKKanGAS inh	IDE inh
COC(=O)/C=C1\SC(=Nc2ccc(Cl)c(Cl)c2)NC1=O	6	4	0	0	73*	0
C=CCn1c(O)c(C2=c3ccccc3=NC2=O)sc1=Nc1ccc(O)cc1	19*	20	2	4	41	-7
Oc1c(Br)cc(Br)cc1/C=N/Nc1ccc(Cl)nn1	3	-5	2	-2	84*	10
O=C(NCCc1ccccn1)c1nc(Cn2ccc([N+](=O)[O-])n2)no1	1	-8	0	1	1	5
C#CCOCCOCCOCCNc1nc(N2CCN(C(=O)CCCCCCCCCCNC(=O)[C@H](CCCCN)n3cc(C[C@@H](C)CC)nn3)CC2)nc(N2CCN(C(=O)CCCCCCCCCCNC(=O)[C@H](CCCCN)n3cc(C[C@@H](C)CC)nn3)CC2)n1	40*	-12	2	55*	?	-2
CC(=O)Nc1ccc(C(=O)OCC(=O)NC2CCCCCC2)cc1	·	-8	·	·	·	·
COCCn1c(SCC(=O)Nc2ccc(C(N)=O)cc2)nc2c([nH]c3ccccc32)c1=O	2	1	0	-4	0	-3
COc1ccc(CNC(=O)CN2C(=O)COc3ccc(S(=O)(=O)N4CCCC4)cc32)cc1	2	-4	-1	-1	1	-10
COc1ccccc1N1CCN(C(=O)/C=C/c2c(Cl)nc3ccccn23)CC1	3	-2	5	-6	69*	1
COc1ccc(C(=O)O/N=C2\C(=O)N(C)c3ccccc32)cc1	6	66*	0	1	-2	3
Cc1c(Cl)cccc1NC(=S)NCCC(c1ccccc1)c1ccccc1	4	1	1	6	79*	-4
O=C1C=C(c2ccccc2)C(=O)N1Nc1ccccc1	-3	59*	-3	-3	0	1
CC(Sc1cnc2ccccc2n1)C(=O)O (centres undefined)	6	-5	-2	18*	-1	1
CSc1cccc(NC(=O)c2nnn(CC(=O)Nc3cc(C)cc(C)c3)c2N)c1	5	-13	-1	16*	0	-5
Cc1cc(NC(=O)c2ccc3c(c2)OCCO3)ccc1NC(=O)c1cc2ccccc2o1	-7	5	1	-1	53*	3

Screening results as filed in PubChem BioAssay.
